In PubChem BioAssay (NCATS):
Values joined by “and” are separate entries in the source; they are usually repeats but may differ in a detail not shown here. Identical values can stand only once. Records with an inconclusive call do not appear. Values without a mark were called inactive. Active and inactive are the calls of the source. Calls come from the whole dose curve; as a rule, active = well fitted curve in the direction sought with a large enough effect; inconclusive = small, poorly fitted or top-dose-only effect, or another doubt; inactive = no such curve, though single readings can be large; an effect the other way counts as inactive or inconclusive.

How the values were obtained:
[1] = Viability qHTS for spleen associated tyrosine kinase inhibitor (SYKi) drug resistant MV4-11 cells (AID 1963824); note: nearly all actives have a fitted effect of over 35% in size
Summary of the method: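 CellTiter-Glo luminescence, read 10 min after reagent addition, reports viability after a 72 hr compound exposure. Cells are an MV4-11 line made resistant to SYK inhibition, seeded at 500 per well onto compound-containing plates.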

[2] = Cellular viability qHTS for adrenocortical cancer (ACC) cell line SW-13 (AID 1963989); details: SW-13 ACC cells viability, CellTiter-Glo, 48 h; activity (max response): stronger effect = lower value; note: nearly all actives have a fitted effect of over 65% in size;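 for activity (max response): cells grown in serum-free medium with ITS supplement; % is set by controls: 0 for no effect and ±100 for the full control effect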
Summary of the method: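 Viability was read as CellTiter-Glo luminescence after 48 h compound treatment (up to 46 uM final) of SW-13 cells grown serum-free; titration curves were fit with a four-parameter logistic model to give IC50 and efficacy.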

[3] = Cellular viability qHTS for adrenocortical cancer (ACC) cell line NCI-H295R (AID 1963990); note: nearly all actives have a fitted effect of over 60% in size
Summary of the method: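 CellTiter-Glo ATP luminescence, read 48 h after compound addition, measured viability of NCI-H295R adrenocortical cells grown serum-free with ITS. Final concentrations spanned up to 46 uM. Data normalized to DMSO and doxorubicin, fitted for IC50 and maximal response.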
Potency is the fitted concentration of half-maximal effect.

| Compound | Potency [1] | activity (max response) [2] | Potency [3] | Potency [2] |
| --- | --- | --- | --- | --- |
| CC(C)=CCC/C(C)=C/CO | inactive | 10% | inactive |  |
| O=C(CCCl)NCc1ccccc1 | inactive | 9.65% | inactive |  |
| C[C@]12CCC(=O)C=C1C=C[C@@H]1[C@@H]2CC[C@@]2(C)[C@H]1CC[C@@]21CCC(=O)O1 | inactive | 8.87% | inactive |  |
| Nc1ccc(S(=O)(=O)NCc2ccccc2)cc1 | inactive | -7% | inactive |  |
| CC(=O)N[C@@H](CC(C)C)C(=O)O | inactive | 7.87% | inactive |  |
| CCN(CC)CCNC(=O)c1ccc(NC(C)=O)cc1 | inactive | -7.72% | inactive |  |
| CC1CC(OC(=O)c2ccccc2O)CC(C)(C)C1 (stereo unspecified) | inactive | 10.4% | inactive |  |
| CCCCC(CC)CNC(=O)CC(C)OC(=O)CCC(=O)O (stereo unspecified) | inactive | -6.84% | inactive |  |
| C/C(=C(\CCO)SS/C(CCO)=C(\C)N(C=O)Cc1cnc(C)nc1N)N(C=O)Cc1cnc(C)nc1N | inactive | 7.36% | inactive |  |
| CS(=O)(=O)c1ccc(-c2nnc(/C=C/c3nnc(-c4ccc(C#N)cc4)o3)n2-c2ccccc2Cl)nc1 | 14.8 µM (active) | -6.81% | inactive |  |
| Cc1c[nH]c2nc(Nc3ccc(N4CCN(C)CC4)c(F)c3)nc(-c3cccc(CC#N)c3)c12 | 0.0059 µM (active) |  | 2.51 µM (active) | 2.24 µM (active) |
| CC1=C(C/C=C(\C)CCC[C@H](C)CCC[C@H](C)CCCC(C)C)C(=O)c2ccccc2C1=O | inactive | 12.7% | inactive |  |
| CC(C)(C)CC(C)(C)c1ccc(O)c(-n2nc3ccccc3n2)c1 | inactive | 4.68% | inactive |  |
| CN1CCC(=C2c3ccccc3Sc3ccccc32)CC1 | 16.8 µM (active) |  | 8.2 µM (active) | 23.1 µM (active) |
| CCNC(=O)NCCCOc1cccc(CN2CCCCC2)c1 | inactive | -6.89% | inactive |  |
| C=CC(=O)N1CC/C(=C\c2ccc(F)c([N+](=O)[O-])c2)C(=O)/C(=C/c2ccc(F)c([N+](=O)[O-])c2)C1 | 0.0332 µM (active) |  | 0.316 µM (active) | 0.794 µM (active) |

| Compound | Potency [1] | activity (max response) [2] | Potency [3] | Potency [2] |
| --- | --- | --- | --- | --- |
| O=c1cc(N2CCOCC2)oc2c(-c3ccc4c(c3)OCCO4)csc12 | 0.59 µM (active) |  | 2.51 µM (active) | 11.2 µM (active) |
| Cc1cc(-c2ccccc2)nnc1NCCN1CCOCC1 | inactive | -11% | inactive |  |
| COc1ccc(/C=C/C(=O)Nc2ccccc2C(=O)O)cc1OC | inactive | -0.0143% | inactive |  |
| Cc1ccc(NC(=O)NCc2ccc3c(c2)CN(C2CCC(=O)NC2=O)C3=O)cc1Cl (stereo unspecified) | 0.0013 µM (active) |  | 0.0251 µM (active) | 0.0089 µM (active) |
| COc1cccc2c1C(=O)c1c(O)c3c(c(O)c1C2=O)C[C@@](O)(C(C)=O)C[C@@H]3O[C@H]1C[C@H](N)[C@H](O)[C@H](C)O1 | 42.2 nM (active) and 18.6 nM (active) |  | 461 nM (active) and 2.24 µM (active) | 51.7 nM (active) and 501 nM (active) |
| O=C1C(O)=C(O)C(=O)C(O)=C1O | inactive | 13.8% | inactive |  |
| NC[C@H]1O[C@H](O[C@H]2[C@H](O)[C@@H](O[C@H]3O[C@H](CO)[C@@H](O)[C@H](N)[C@H]3O)[C@H](N)C[C@@H]2N)[C@H](N)C[C@@H]1O | 18.6 µM (active) | 4.38% | inactive |  |
| Cc1c(CN2CCC(Nc3ncnc4sc(CC(F)(F)F)cc34)CC2)ccc2c1cc(C#N)n2Cc1cn[nH]c1 | 0.468 µM (active) |  | 6.31 µM (active) | 4.47 µM (active) |
| O=C(Nc1ccc(C(=O)O)c(O)c1)c1ccccc1 | inactive | 1.55% | inactive |  |
| CC(=O)Nc1ccc(OC(=O)c2ccccc2OC(C)=O)cc1 | inactive | 8.82% | inactive |  |
| C#C[C@]1(O)CC[C@H]2[C@@H]3CCC4=CC(=O)CC[C@@H]4[C@H]3CC[C@@]21CC | 9.34 µM (active) | -2.48% and -7.29% | inactive |  |
| NC(=S)N/N=C/c1cccnc1 | inactive | -1.7% | inactive |  |
| COc1ccnc2[nH]cc(C(=O)C(=O)N3CCN(C(=O)c4ccccc4)C[C@H]3C)c12 | inactive | 1.31% | inactive |  |
| COc1ccc2c(c1)CC[C@@H]1[C@@H]2CC[C@]2(C)[C@@H](NCCCCCCN3C(=O)C=CC3=O)CC[C@@H]12 | 5.25 µM (active) | -14.7% | inactive |  |
| CC(=O)Nc1ccc(C(=O)Nc2ccccc2N)cc1 | 3.55 µM (active) and 3.72 µM (active) |  | 6.31 µM (active) | 11.2 µM (active) |
| Clc1ccccc1CN1CCc2sccc2C1 | 18.8 µM (active) | 1.55% | inactive |  |
